Potency and affinity values are given separately. Calls of active or inactive are those of the source.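 How the source made its calls: active means compounds lowering reporter light with a fitted half-maximal concentration no more than twice the top tested dose; inconclusive means flat response with inhibition between 30 and 70%, or poor fit; inactive means rising signal, flat response, or weak potency.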
Assay: inhibitors of TRPM1-promoter reporter in SK-MEL-5 – cell-based, luciferase, dry powder, set 9, MITF inhibitor project, dose response (AID 651588)

Compound	outcome
Cc1ccc(NC2=CC(=O)c3ccccc3C2=O)cc1	inactive
O=C1C=C(Nc2ccccc2)C(=O)c2ccccc21	inactive

From PubChem BioAssay AID651588 (Broad Institute, 2012)
